# Laboratory results as given in ChEMBL document CHEMBL3433997, “St. Jude Leishmania screening dataset” (2016).
# Target: Solute carrier family 2, facilitated glucose transporter member 1 (Homo sapiens) (UniProt P11166)
# Experiment: ST_JUDE_LEISH: Cytotoxicity at 2uM final concentration against transgenic Leishmania Mexicana promastigotes LmGLUT1 that are glucose transport deficient and complemented with the human glucose transporter GLUT1. Activity is measured by DNA content using SYBR green in vitro
# Type: functional
# Chain of Solute carrier family 2, facilitated glucose transporter member 1 (Homo sapiens) (P11166 whole entry): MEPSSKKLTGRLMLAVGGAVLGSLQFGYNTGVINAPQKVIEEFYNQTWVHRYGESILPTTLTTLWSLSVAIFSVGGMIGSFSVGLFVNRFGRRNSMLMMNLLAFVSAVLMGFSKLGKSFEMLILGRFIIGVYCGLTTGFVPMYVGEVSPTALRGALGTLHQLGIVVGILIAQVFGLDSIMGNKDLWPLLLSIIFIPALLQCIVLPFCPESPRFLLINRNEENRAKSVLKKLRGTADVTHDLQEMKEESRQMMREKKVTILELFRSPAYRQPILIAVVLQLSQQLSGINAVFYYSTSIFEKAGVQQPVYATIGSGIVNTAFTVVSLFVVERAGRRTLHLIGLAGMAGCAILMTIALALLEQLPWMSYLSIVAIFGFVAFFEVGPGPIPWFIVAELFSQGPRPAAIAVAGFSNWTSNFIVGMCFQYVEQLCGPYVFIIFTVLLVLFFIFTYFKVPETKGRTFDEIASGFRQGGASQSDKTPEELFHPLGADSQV
row,Structure (SMILES),inhibition [%]
1,Cc1cc(O)c(-c2ccc(Oc3ccc(F)cc3)cc2)c(C)n1,0.78
2,CCCc1cc(N2CCC(N3CCCC3)CC2)nc(Nc2ccc(OC)cc2)n1,1.06
3,NC1=NC(Cc2ccccc2)(c2ccncc2)C(=O)N1CCCc1ccccc1 (configuration not stated),3.32
4,O=C(CC(=O)Nc1cc(Cl)cc(Cl)c1)Nc1cc(Cl)cc(Cl)c1,-1.77
5,CN1CCN(CCCSc2ccc3c(c2)ncn3-c2cc(OCc3ccccc3C(F)(F)F)c(C(N)=O)s2)CC1,8.47
6,CSc1ccc(NC(=O)Nc2cc(C)nc3ccccc23)cc1,10.3
7,Cc1cccc(CNc2nc(C)cc(N[C@@H](CC(C)C)C(=O)NCCOc3ccccc3)n2)c1,4.29
8,CN(CCCc1c[nH]c2ccccc12)CC1CCN(C(=O)/C=C/c2ccc(Cl)c(Cl)c2)CC1,-3.42
9,CN(C(=O)c1ccc(Br)cc1)c1ccccc1[N+](=O)[O-],-1.57
10,N=C(N)c1ccc(C(=O)Nc2cccc(C(=N)N)c2)cc1,-0.57
11,c1ccc2c(c1)ncc1c3ccccc3[nH]c21,7.76
12,CCSc1ccccc1CON1C(=N)N=C(N)NC1(C)C,15.4
13,Cc1cccc2nc(-c3ccc(-c4ccc(CN5CCC(N)C5)cc4)s3)[nH]c12 (configuration not stated),-3.3
14,CCCCCCCC1CCN(C[C@H](O)c2ccnc3ccc(OC)cc23)CC1,2.75
15,Cc1cc(NC(=O)c2cc(Br)ccc2Cl)n(-c2nc(C)c(C)c(=O)[nH]2)n1,-1.92
16,O=S(=O)(c1csc2ccccc12)N(CCC(O)(C(F)(F)F)C(F)(F)F)Cc1cccc(O)c1,-1.82
17,CC(C)N1CCC(N(Cc2ccc(-c3ccc(C(F)(F)F)cc3)cc2)C(=O)CCCn2c(CCc3cccc(F)c3F)nc(=O)c3ccccc32)CC1,5.92
